Cav32 inh – Cav3.2 calcium influx blockers – cell-based, Fluo-4 calcium fluorescence, FDSS, MLSMR library, primary screen; Voltage-dependent T-type calcium channel subunit alpha-1H (Homo sapiens), O95180; B-score at 10 µM; AID 449739, 2010; 100,000 tested, 4% active; Cav3.2-expressing cells; stronger effect = lower value;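 active = single-dose well whose peak fluorescence ratio is a statistical outlier from its plate by either plate-standardised score or position-corrected B-score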
CYP2C19 act – human CYP2C19 activators, primary screen, biochemical, luminescence; Cytochrome P450 2C19 (Homo sapiens), P33261; AID 1025, 2008; recombinant CYP2C19, luciferin-H EGE luminescence; stronger effect = higher value; 0 = fully inhibited enzyme, 1 = untreated enzyme; activation factor at 5 µM; 96,000 tested, under 10 active;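 active = activation factor of at least 2 at 5 µM in the primary screen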;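 also: 0 = wells with 2.5 mM tranylcypromine and 1 = vehicle-only wells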
CYP2C19 inh – blockers of cytochrome P450 2C19 activity – biochemical, luminescence, ADME assay, primary screen; AID 778, 2007; 96,000 tested, 21% active; inhibition, % at 5 µM; CYP2C19 Supersomes, luciferin-H EGE luminescence, 30 min;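 active = CYP2C19 inhibition above a set limit at 5 µM in the primary screen, cut at about 50% in these data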;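 also: plate controls were negative control wells for no effect and 2.5 mM tranylcypromine positive control for full effect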
CYP2C9 act – human CYP2C9 activators, primary screen, biochemical, luminescence; Cytochrome P450 2C9 (Homo sapiens), P11712; recombinant CYP2C9, luciferin-H conversion; stronger effect = higher value; factor 1 = untreated enzyme, 0 = blocked; activation factor at 5 µM; 96,000 tested, 1.4% active;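 active = activation factor of 2 or more for CYP2C9 at a 5 µM dose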;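 also: 0 = sulfaphenazole-blocked wells and 1 = vehicle-only wells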
Target sequence (P11712 whole entry, looked up): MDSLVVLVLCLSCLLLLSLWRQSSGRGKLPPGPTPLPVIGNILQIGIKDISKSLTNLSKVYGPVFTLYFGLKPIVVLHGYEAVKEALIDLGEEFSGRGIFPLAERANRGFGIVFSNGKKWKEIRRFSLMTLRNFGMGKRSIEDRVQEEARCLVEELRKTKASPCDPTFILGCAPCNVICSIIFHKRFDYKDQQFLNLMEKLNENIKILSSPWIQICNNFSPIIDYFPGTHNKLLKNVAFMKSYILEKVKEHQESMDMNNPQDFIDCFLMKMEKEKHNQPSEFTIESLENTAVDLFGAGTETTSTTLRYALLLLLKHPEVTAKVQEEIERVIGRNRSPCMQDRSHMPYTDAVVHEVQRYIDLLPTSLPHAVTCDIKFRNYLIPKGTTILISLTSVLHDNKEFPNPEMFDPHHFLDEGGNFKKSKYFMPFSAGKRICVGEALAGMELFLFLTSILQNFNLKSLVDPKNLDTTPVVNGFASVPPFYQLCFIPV
CYP2C9 inhib – blockers of cytochrome P450 2C9 activity – biochemical, luminescence, ADME assay, primary screen. P11712. CYP2C9 Supersomes, luciferin-H conversion. inhibition, % at 5 µM. 96,000 tested, 20% active;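 active = blocking of liver enzyme CYP2C9 beyond about 50% at 5 µM, limit read from the data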
Active calls of the source: *. Compounds with a hit are over-represented: about 27% of the library has one in this group of screens.

Results for CSC1=C(C#N)C(c2ccc(Cl)cc2)C2=C(CC(C)(C)CC2=O)N1 (stereo unspecified) ?
Cav32 inh: -1.4; CYP2C19 act: 0.8; CYP2C19 inh: 24; CYP2C9 act: 0.3; CYP2C9 inhib: 65*

How did COc1ccc(-c2nc(C)ncc2-c2csc(C)n2)c(O)c1 do in these assays?
Cav32 inh: 0.053; CYP2C19 act: 0.5; CYP2C19 inh: 54*; CYP2C9 act: 0.9; CYP2C9 inhib: 11

How did CC(=O)NC1C(=O)N(C)c2ccc(Br)cc21 (stereo unspecified) do in these assays?
Cav32 inh: 1.1; CYP2C19 act: 1.1; CYP2C19 inh: -5; CYP2C9 act: 1; CYP2C9 inhib: -1

What do the screens show for `COc1cc(NC(=O)CN(C)S(=O)(=O)c2ccc(C)cc2)cc(OC)c1`?
Cav32 inh: -0.51; CYP2C19 act: 0.2; CYP2C19 inh: 82*; CYP2C9 act: 1.8; CYP2C9 inhib: -77

Results for c1ccc(-c2nnc(CSc3nc4ccccc4[nH]3)o2)cc1 ?
Cav32 inh: 0.23; CYP2C19 act: 0.1; CYP2C19 inh: 90*; CYP2C9 act: 0.3; CYP2C9 inhib: 67*

How did COC(=O)c1ccc(NC(=O)c2ccccc2N(C)S(C)(=O)=O)cc1 do in these assays?
Cav32 inh: 0.49; CYP2C19 act: 0.4; CYP2C19 inh: 62*; CYP2C9 act: 0.6; CYP2C9 inhib: 38

Results for CCOC(=O)c1sc(NC(=O)CSc2nnnn2-c2ccccc2)nc1C ?
Cav32 inh: -0.71; CYP2C19 act: 0.9; CYP2C19 inh: 13; CYP2C9 act: 0.7; CYP2C9 inhib: 30

Results for CCO[C@H]1OC(C(N)=O)=C[C@@H](C2CC2)[C@@H]1CCCO ?
Cav32 inh: 0.58

What do the screens show for `CN1C(=O)C(O)(CC(=O)c2ccc3c(c2)OCO3)c2ccccc21` (stereo unspecified)?
Cav32 inh: -2.3; CYP2C19 act: 0.9; CYP2C19 inh: 6; CYP2C9 act: 1.1; CYP2C9 inhib: -12

How did C=CCc1ccc(OCC(O)COc2ccc(CC=C)cc2OC)c(OC)c1 do in these assays?
Cav32 inh: -8.9*; CYP2C19 act: 0; CYP2C19 inh: 97*; CYP2C9 act: 0.1; CYP2C9 inhib: 93*

Results for O=C(c1ccc2c(c1)OCO2)N1CCN(c2ccc(Cl)cc2)CC1 ?
Cav32 inh: -1.3; CYP2C19 act: 0; CYP2C19 inh: 97*; CYP2C9 act: 0.1; CYP2C9 inhib: 89*

How did Cc1ccc(NC(=O)c2c(C)nn(-c3ccccc3)c2Cl)c(C)c1 do in these assays?
Cav32 inh: 0.48; CYP2C19 act: 0.7; CYP2C19 inh: 27; CYP2C9 act: 0.8; CYP2C9 inhib: 24

How did O=C(CCn1[nH]c(=O)c2ccccc2c1=O)NCCO do in these assays?
Cav32 inh: -0.19; CYP2C19 act: 1.2; CYP2C19 inh: -17; CYP2C9 act: 1.2; CYP2C9 inhib: -18

Results for CCCc1nnc(NC(=O)CCC(=O)O)s1 ?
Cav32 inh: 0.3; CYP2C19 act: 1.1; CYP2C19 inh: -8; CYP2C9 act: 1.1; CYP2C9 inhib: -9

What do the screens show for `NC(=O)CSc1nnc(-c2cccs2)n1-c1ccccc1`?
Cav32 inh: 0.42; CYP2C19 act: 1; CYP2C19 inh: 4; CYP2C9 act: 1; CYP2C9 inhib: 4

What do the screens show for `Cc1ccc(NC(=O)C2CCN(S(=O)(=O)c3cccc4cccnc34)CC2)nc1`?
Cav32 inh: 0.37; CYP2C19 act: 0.3; CYP2C19 inh: 68*; CYP2C9 act: 1.5; CYP2C9 inhib: -46

What do the screens show for `CCOC(=O)c1ccc(NC(=O)c2nn(C)cc2Br)cc1`?
Cav32 inh: -0.3; CYP2C19 act: 0.9; CYP2C19 inh: 12; CYP2C9 act: 1.3; CYP2C9 inhib: -26

How did Cc1ccc(SCC(=O)Nc2cccc(C(=O)NC(C)(C)C)c2)cc1 do in these assays?
Cav32 inh: -1.4; CYP2C19 act: 0.7; CYP2C19 inh: 27; CYP2C9 act: 0.4; CYP2C9 inhib: 58*

Results for O=C(N/N=C\c1ccc(F)cc1)c1csnn1 ?
Cav32 inh: 0.11; CYP2C19 act: 0.8; CYP2C19 inh: 16; CYP2C9 act: 0.9; CYP2C9 inhib: 11

Bioassay records from PubChem BioAssay.
